A selection: hits, their analogues and other compounds. The true share with any hit is near 21%.
Pf growth 96h = P. falciparum growth inhibition at 96 hours | P. falciparum luciferase reporter growth, 96 h | Potency, µM (highest dose often 28.7 µM), without a hit: top-dose activity change, negative = inhibition, hits mostly inhibitors | 6.9% of 320,000 active; note: potency is the fitted concentration of half-maximal effect; % is set by controls: 0 for no effect and ±100 for the full control effect
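Erythrocytes infected with luciferase-expressing P. falciparum were dispensed at 2% hematocrit and 0.05% parasitemia (final), then incubated with compounds 96 hours at 37 C in 5% CO2. Luminescence after detection reagent addition reported growth.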
NS1 function inh = influenza NS1 inhibition | Potency, µM (top dose mostly 46.1 µM), for inactives: at the top dose activity, positive = more growth | 0.4% of 270,000 active; calls by dose curve; note: potency is the fitted concentration of half-maximal effect; actives are rising curves; nearly all actives have a fitted effect of over 50% in size
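OD600 was taken as the measure of yeast growth restored by compound in an NS1-expressing S. cerevisiae strain. Cells had been washed out of glucose medium and diluted 1:100 into galactose -URA medium, pH 6.0.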
CHX counter = affects cycloheximide protein synthesis inhibition readout, counter-screen | 12% of 300,000 active | AID 2314 | max response, % | cell reporter, cycloheximide protein synthesis inhibition counterscreen; in the data active = max response mostly above about 13%, no sharp cut-off; inactive = mostly below about 14%; note: read at 38.3 µM for the half of the compounds with a filed dose; 0% is about no effect
Shiga toxin inh = inhibitors of Shiga toxin in Vero cells; Vero cells, Shiga toxin protein synthesis inhibition reporter; inhibition, % at 38.7 µM; 9.2% of 290,000 active; AID 2315; in the data active = inhibition mostly above about 28%, no sharp cut-off; inactive = mostly below about 43%; note: 0% is about no effect
SARS PLpro yeast = SARS-CoV PLP inhibition in yeast | S. cerevisiae expressing SARS-CoV PLpro, growth rescue | Potency, µM (doses to about 32.9 µM), for the others: top-dose activity, positive = growth rescue, actives largely listed as activators | 0.19% of 330,000 active | AID 485353; calls by dose curve; note: potency is the fitted concentration of half-maximal effect; 0% is about no effect; nearly all actives have a fitted effect of over 55% in size
Pf growth 48h = inhibits P. falciparum growth in the first generation, 48 h | P. falciparum luciferase growth in erythrocytes, 48 h | 5.9% of 310,000 active | Potency, µM (titrated, usually from 28.7 µM), for the others: at the top dose activity change, negative = inhibition, actives largely listed as inhibitors | AID 504832; note: potency is the fitted concentration of half-maximal effect; % is set by controls: 0 for no effect and ±100 for the full control effect
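Firefly luciferase activity from engineered P. falciparum reports growth; inhibitors lower the luminescent signal. Cultures contained 2% hematocrit erythrocytes at 0.1% final parasitemia.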
Starred values were filed as active, the others as inactive; i = inactive; ? = inconclusive; . = no result given; [ ] = dose if it differs, or a comment. Unless noted, calls come from the whole dose curve; as a rule, active = well fitted inhibition curve with a large enough effect; inconclusive = small, poorly fitted or top-dose-only effect, or another doubt; inactive = no such curve, though single readings can be large or run the other way.

SMILES | Pf growth 96h | NS1 function inh | CHX counter | Shiga toxin inh | SARS PLpro yeast | Pf growth 48h
CC(=O)SCC(Cc1ccccc1)C(=O)NCC(=O)OCc1ccccc1 (stereo unspecified) | . | . | -3 | 19 | -19% | .
Cc1ccc(NC(=O)c2sc3ccccc3c2Cl)nc1 | 129% | -12% | 43* | 65* | 1% | 79%
CC(C)CN(C)C(=O)CC1C(=O)NCCN1C (stereo unspecified) | -2% | -1% | -2 | -13 | 1% | -2%
CCNC(=O)Cc1ccc(S(=O)(=O)N2CCOCC2)s1 | -61% | . | . | . | 0% | ?
Cc1cccc(C(=O)NNC(=O)c2ccccc2C)c1 | 97% | -5% | 14 | 24 | 0% | 43%
CCOC(=O)N1CCN(c2ccc(C(=O)CC)cc2F)CC1 | -23% | -8% | 14 | 28 | -3% | 17%
Cc1ccc2c(c1)cc(C(=O)N[C@@H](Cc1ccccc1)C(=O)O)n2C | 42% | -3% | 0 | 3 | -1% | 1%
O=C(Cn1cc(C(=O)c2ccccc2F)c2ccccc21)NCc1ccco1 | 15% | 13% | 12 | -10 | 2% | 5%
N#C/C(=C/c1ccc(-c2cc(C(=O)O)cc(C(=O)O)c2)o1)c1nc2ccccc2s1 | 28% | . | 8 | -1 | 0% | 9%
COc1ccc(C(=O)Nc2cccnc2)cc1OC | -1% | 0% | 13* | 23 | 30% | 35%
COc1ccc(CNS(=O)(=O)c2c(C(=O)N3CCCCC3)c(C)n(C)c2C)cc1 | 33% | 1% | 10 | -8 | 1% | 11%
O=C1Nc2ccc(S(=O)(=O)NCc3ccccn3)c3cccc1c23 | 10µM* | -1% | -2 | 1 | 4% | .
COC(=O)CCCC(=O)N1CCC(CO)(CCc2ccccc2)CC1 | ? | 25% | -1 | 3 | . | 3%
Cc1ccc(CNC(=O)CSc2nc(=O)n3cccc(C)c3n2)cc1 | 5% | . | . | . | . | -3%
CN1CCN(C(=O)CSc2nnc(COc3ccc(Cl)cc3)o2)CC1 | -14% | 22% | 7 | 17 | 1% | ?
COc1ccc(NC(=O)c2cc3ccccc3o2)cn1 | 0% | -18% | 36* | . | -6% | 163%
CC(C)c1ccc(C2c3[nH]c4ccccc4c3C[C@H]3C(=O)N(c4ccccc4C(=O)N4CCC(C(=O)O)CC4)C(=O)N23)cc1 (stereo partly specified) | 1.5µM* | -18% | 2 | -3 | -1% | 1.7µM*
CCOC(=O)C1(CCOc2ccccc2)CCN(CCCn2cccn2)CC1 | ? | -2% | -1 | 3 | 0% | ?
COc1ccc(/C=C/C(=O)Nc2ccccc2C(N)=O)cc1S(=O)(=O)N1CCOCC1 | 4.1µM* | . | . | . | 1% | ?
CC(=O)Nc1oc(-c2cccc3ccccc23)nc1C#N | 10% | . | . | . | -5% | -21%
Cc1cc(N2CCN(c3ccc(C(F)(F)F)cc3[N+](=O)[O-])CC2)c2ccccc2n1 | 7.4µM* | -16% | -3 | -2 | 1% | 13µM*
Cc1c(Cl)cccc1NC(=O)Cn1nc(C)n2cccc2c1=O | -11% | -2% | 8 | 3 | -1% | 0%
Nc1ccc(-c2nc3ccccc3[nH]2)cc1 | 117% | -13% | 33* | 102* | 0% | 114%
Cc1ccc(OCc2cc(C(=O)NCCn3cccn3)no2)cc1C | ? | -28% | 22 | 48* | 2% | 19%
CCOC(=O)c1ccc(N2CCCCC2)c(NS(=O)(=O)c2ccc(C)cc2)c1 | 1µM* | 14% | 10 | 14 | -2% | 2.3µM*
SMILES | Pf growth 96h | NS1 function inh | CHX counter | Shiga toxin inh | SARS PLpro yeast | Pf growth 48h
CCN(CC)C(=O)C1CCCN(C(=O)c2oc3ccc(C)cc3c2C)C1 (stereo unspecified) | 29% | -6% | 14 | 12 | -2% | 18%
CCOc1ccc(CNC(=O)c2nnc(CS(=O)(=O)c3ccccc3)o2)cc1OC | ? | -3% | 1 | -1 | 0% | 4.7µM*
Cc1cc(CN2CCC(n3nccc3NC(=O)c3ccccc3Cl)CC2)cc(C)c1O | 9% | -2% | -2 | -3 | 1% | 10µM*
COc1ccc(CNc2ccccn2)c(O)c1 | ? | 38% | 20* | 48* | 18% | -21%
CCCN(C(=O)c1ccc(N(C)S(=O)(=O)c2ccc(C)cc2)cc1)C1CCS(=O)(=O)C1 (stereo unspecified) | ? | . | . | . | -1% | ?
O=c1cc(N2CCOCC2)cnn1-c1ccccc1 | 155% | 10% | 40* | 73* | 15% | 118%
O=C(NNC1CC(=O)N(c2ccccc2)C1=O)c1ccco1 (stereo unspecified) | ? | 9% | 4 | 17 | 1% | 5%
Cc1cccc(CCNC(=O)CCc2nnc(CCc3ccccc3)o2)n1 | 35% | 5% | 18 | 34 | -1% | 19%

Assay outcomes as filed in PubChem BioAssay.
